From PubChem BioAssay
Unmarked numbers belong to inactive results. For some assays here: Entries with a potency or affinity are not part of this list. The source made the active and inactive calls. Unless noted, how the calls were made is not given here.

Legend:
[1] = antimalarial activity against Dd2 strain (AID 2302;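 active means growth inhibition above 50% at the single 2 µM test dose, taken to imply half-maximal potency below 2 µM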;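 further: 0% = DMSO untreated growth and 100% = chloroquine plus artemisinin killed control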); details: P. falciparum Dd2 in RBCs, LDH growth readout, 72 h; at 2 µM; hits give high values
[2] = HepG2 cytotoxicity, primary screen, cytotoxicity control for P. falciparum antimalarial project, cell-based, ATP luminescence (AID 2303;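 active means inhibition above 50%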;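 further: 0% = DMSO wells and 100% = digitonin-killed cells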); details: HepG2 viability, 24-48 h, at 10 µM, hits give high values
[3] = biological target: L-lactate dehydrogenase (Plasmodium falciparum (isolate CDC / Honduras)) (UniProt Q27743); assay: PfLDH activity inhibition – cell lysate, 3D7 strain, counter-screen for P. falciparum growth inhibition project (AID 2304);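 further: 0% = vehicle and 100% = reference inhibitor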; details: P. falciparum 3D7 crude extract, LDH APAD/NBT absorbance; at 2 µM; hits give high values
Chain of L-lactate dehydrogenase (Plasmodium falciparum (isolate CDC / Honduras)) (Q27743 whole entry, looked up): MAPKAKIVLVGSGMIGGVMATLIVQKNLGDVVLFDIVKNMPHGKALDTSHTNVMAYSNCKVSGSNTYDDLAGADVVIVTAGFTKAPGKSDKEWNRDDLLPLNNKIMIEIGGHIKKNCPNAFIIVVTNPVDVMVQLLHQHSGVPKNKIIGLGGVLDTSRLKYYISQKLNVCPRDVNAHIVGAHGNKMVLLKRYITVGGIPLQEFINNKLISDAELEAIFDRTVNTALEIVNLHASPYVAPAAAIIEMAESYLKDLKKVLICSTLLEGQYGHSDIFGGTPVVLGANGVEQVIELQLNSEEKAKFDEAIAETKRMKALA

[4] = inhibition of 3D7 malaria parasite growth – strain 3D7 (AID 2306);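 further: 0% = DMSO wells and 100% = chloroquine plus artemisinin control wells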; details: P. falciparum 3D7 erythrocytic growth, LDH absorbance, 72 h; at 2 µM; hits give high values
[5] = biological target: Calcium-dependent protein kinase 1 (Plasmodium falciparum (isolate 3D7)) (UniProt P62344); assay: PfCDPK1 kinase inhibitors, biochemical, TCAMS library (AID 1159585; cut-off not given, nearly all actives have IC50 up to about 0.98 µM;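 further: inhibitors leave more ATP so luminescence rises with inhibition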); details: recombinant PfCDPK1, Kinase-Glo ATP depletion luminescence
Chain of Calcium-dependent protein kinase 1 (Plasmodium falciparum (isolate 3D7)) (P62344 whole entry, looked up): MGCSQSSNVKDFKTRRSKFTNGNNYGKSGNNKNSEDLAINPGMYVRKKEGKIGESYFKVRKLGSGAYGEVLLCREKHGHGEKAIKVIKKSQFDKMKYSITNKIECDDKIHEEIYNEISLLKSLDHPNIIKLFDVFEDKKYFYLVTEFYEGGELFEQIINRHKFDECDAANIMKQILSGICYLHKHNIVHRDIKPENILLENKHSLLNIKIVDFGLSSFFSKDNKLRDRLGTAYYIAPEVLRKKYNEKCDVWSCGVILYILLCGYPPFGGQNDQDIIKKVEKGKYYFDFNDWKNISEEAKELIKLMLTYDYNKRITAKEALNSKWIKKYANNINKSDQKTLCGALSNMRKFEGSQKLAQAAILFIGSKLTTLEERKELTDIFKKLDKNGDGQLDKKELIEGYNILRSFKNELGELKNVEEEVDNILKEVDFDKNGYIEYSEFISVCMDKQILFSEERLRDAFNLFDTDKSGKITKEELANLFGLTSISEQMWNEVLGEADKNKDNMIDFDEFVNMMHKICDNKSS

[6] = biological target: Plasmodium falciparum protein kinase 6 (PK6, PF3D7_1337100) (UniProt Q8IDW1); assay: PfPK6 kinase inhibitors, biochemical, TCAMS library (AID 1159586); details: recombinant PfPK6, Kinase-Glo ATP depletion luminescence
Chain of Plasmodium falciparum protein kinase 6 (PK6, PF3D7_1337100) (Q8IDW1 1-305): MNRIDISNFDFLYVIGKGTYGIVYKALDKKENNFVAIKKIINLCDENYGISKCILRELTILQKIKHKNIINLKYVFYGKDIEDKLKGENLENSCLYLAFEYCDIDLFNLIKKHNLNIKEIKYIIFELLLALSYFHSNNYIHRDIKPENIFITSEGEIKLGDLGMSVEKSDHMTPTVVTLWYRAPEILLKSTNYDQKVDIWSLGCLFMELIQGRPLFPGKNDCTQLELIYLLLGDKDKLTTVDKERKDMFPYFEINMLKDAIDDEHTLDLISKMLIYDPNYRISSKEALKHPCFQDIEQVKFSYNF

[7] = biological target: Protein kinase 7 (PK7), Plasmodium falciparum 3D7 (PF3D7_0213400) (UniProt Q7YTF7); assay: inhibition of Plasmodium PK7 catalytic activity – biochemical, TCAMS antimalarial set, Kinase-Glo luminescence (AID 1159587); details: recombinant PfPK7, Kinase-Glo ATP depletion luminescence
Chain of Protein kinase 7 (PK7), Plasmodium falciparum 3D7 (PF3D7_0213400) (Q7YTF7 1-343): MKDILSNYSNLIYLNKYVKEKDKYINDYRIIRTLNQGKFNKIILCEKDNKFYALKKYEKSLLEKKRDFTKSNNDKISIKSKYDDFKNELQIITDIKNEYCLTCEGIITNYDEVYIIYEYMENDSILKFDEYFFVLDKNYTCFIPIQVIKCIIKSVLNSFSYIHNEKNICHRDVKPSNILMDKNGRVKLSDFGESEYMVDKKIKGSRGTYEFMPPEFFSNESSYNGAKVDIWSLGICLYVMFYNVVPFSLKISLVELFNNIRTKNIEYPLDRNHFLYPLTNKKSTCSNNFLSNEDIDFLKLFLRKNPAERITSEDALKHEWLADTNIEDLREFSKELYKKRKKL

[8] = biological target: Calcium-dependent protein kinase 4 (Plasmodium falciparum (isolate 3D7)) (UniProt Q8IBS5); assay: PfCDPK4 kinase inhibitors, biochemical, TCAMS library (AID 1159588; cut-off not given, nearly all actives have IC50 up to about 0.91 µM); details: recombinant PfCDPK4, Kinase-Glo ATP depletion luminescence
Chain of Calcium-dependent protein kinase 4 (Plasmodium falciparum (isolate 3D7)) (Q8IBS5 whole entry, looked up): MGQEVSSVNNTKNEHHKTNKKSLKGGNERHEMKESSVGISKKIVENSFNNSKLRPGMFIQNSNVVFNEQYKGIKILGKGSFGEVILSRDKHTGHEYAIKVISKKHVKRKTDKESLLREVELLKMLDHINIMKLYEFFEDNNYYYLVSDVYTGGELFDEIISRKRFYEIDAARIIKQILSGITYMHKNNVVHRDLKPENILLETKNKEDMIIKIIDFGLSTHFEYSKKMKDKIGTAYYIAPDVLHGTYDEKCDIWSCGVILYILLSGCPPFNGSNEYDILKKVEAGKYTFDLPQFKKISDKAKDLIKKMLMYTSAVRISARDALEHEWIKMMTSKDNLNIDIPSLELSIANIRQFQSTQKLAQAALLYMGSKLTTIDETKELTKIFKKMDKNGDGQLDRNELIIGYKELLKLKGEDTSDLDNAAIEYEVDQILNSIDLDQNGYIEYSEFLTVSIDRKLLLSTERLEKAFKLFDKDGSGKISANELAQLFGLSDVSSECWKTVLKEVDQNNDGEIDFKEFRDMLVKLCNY

Compound | growth inhibition [1] | inhibition [2] | inhibition [3] [%] | growth inhibition [4] | outcome [5] | outcome [6] | outcome [7] | outcome [8]
CC(C)c1ccc(O)cc1Nc1ccnc2ccc(C(F)(F)F)cc12 | 90% (active) | 6% | -6 | 97% (active) | inactive | inactive | inactive | inactive
COc1ccc2nc(C)cc(Nc3ccc(N4CCN(C)CC4)cc3)c2c1 | 3% | 1% | -1 | 101% (active) | inactive | inactive | inactive | inactive
O=C(CC1CCCC1)N(Cc1ccc(-c2ccc(CNC3Cc4ccccc4C3)cc2)cc1)CC1CCCCN1 (stereo not given) | 86% (active) | 41% | -3 | 88% (active) | inactive | inactive | inactive | inactive
COc1ccc(NC(=O)[C@H](Cc2ccccc2)Nc2cc(C)nc(NCCc3cccs3)n2)cc1 | 83% (active) | 12% | -2 | 100% (active) | inactive | inactive | inactive | inactive
COc1cccc(C(=O)[C@H]2C[C@@H]2CN(C)CC(O)c2cc(C)c(OC)cc2C)c1 (stereo not given in full) | 73% (active) | 8% | 2 | 88% (active) | inactive | inactive | inactive | inactive
COc1cc2ncnc(Nc3ccc(Br)c(Cl)c3)c2cc1OC | 15% | 22% | 6 | 101% (active) | inactive | inactive | inactive | inactive
CC(C)C[C@H](NC(=O)c1cc2ccccc2s1)C(=O)N[C@H]1CCN(Cc2ccc(OC[C@@H]3CCCN3C)c3ccccc23)C1 | 93% (active) | 69% (active) | -2 | 101% (active) | inactive | inactive | inactive | inactive
Cc1cc(C(=O)Nc2ccc3c(ccn3C3CCCN(Cc4ccc(C(F)(F)F)cc4F)CC3)c2)no1 (stereo not given) | 95% (active) | 19% | -1 | 92% (active) | inactive | inactive | inactive | inactive
CCCCOC(=O)[C@H](CCC)NC(=O)c1ccc(NS(=O)(=O)c2ccc3nc(N)[nH]c(=O)c3c2)cc1 | 3% | 66% (active) | -1 | 99% (active) | inactive | inactive | inactive | inactive
Cc1cccc2[nH]c(-c3ccc(-c4ccc(NC(=O)Nc5ccc(Cl)cc5)cc4)cc3)nc12 | 100% (active) | 52% (active) | -5 | 101% (active) | inactive | inactive | inactive | inactive
CCNC(=O)c1ccc2c(c1)c(C)c(C)n2Cc1ccc(F)cc1 | 91% (active) | 25% | -1 | 93% (active) | inactive | inactive | inactive | inactive
CCc1cc2c(cc1CC)CC(NC[C@@H](O)c1ccc(O)c3[nH]c(=O)ccc13)C2 | 9% | -3% | -4 | 101% (active) | inactive | inactive | inactive | inactive
CCN1CCC(N(Cc2ccc(-c3ccc(C(F)(F)F)cc3)cc2)C(=O)Cn2c(SCc3ccc(F)cc3)nc(=O)c3c2CCC3)CC1 | 96% (active) | 46% | 2 | 90% (active) | inactive | inactive | inactive | inactive
FC(F)(F)c1ccc(N2CCCN(Cc3cccc(-c4ccccc4CNCc4ccc5c(c4)OCO5)c3)CC2)nc1 | 11% | 23% | 3 | 87% (active) | inactive | inactive | inactive | inactive
O=C(Nc1cccc(C(F)(F)F)c1)c1ccc(S(=O)(=O)NC2CCN(CC3CCCCC3)CC2)cc1 | -3% | 25% | 0 | 83% (active) | inactive | inactive | inactive | inactive
CCN1CCc2c1cc(C(=O)N[C@@H](Cc1ccccc1)[C@H](O)CNC(C)(C)c1cccc(C(F)(F)F)c1)cc2N1CCCCS1(=O)=O | 99% (active) | 6% | -1 | 100% (active) | inactive | inactive | inactive | inactive
Cc1cccc2[nH]c(-c3ccc(-c4cccc(NC(=O)C(=O)c5cccn5C)c4)cc3)nc12 | 17% | 30% | 3 | 98% (active) | inactive | inactive | inactive | inactive
COc1ccc2nccc(NC(=O)N3CCC(NCCOc4cc(F)cc(F)c4)CC3)c2n1 | 38% | 14% | -2 | 86% (active) | inactive | inactive | inactive | inactive
Cc1ccccc1C1CCN(C2CCC(NC(=O)c3csc(-c4cccc(Cl)c4)n3)CC2)CC1 (stereo not given) | 42% | 33% | 3 | 85% (active) | inactive | inactive | inactive | inactive
O=C(NCCCNc1ccnc2cc(Cl)ccc12)c1ccccc1F | 97% (active) | 18% | 3 | 100% (active) | inactive | inactive | inactive | inactive

Compound | growth inhibition [1] | inhibition [2] | inhibition [3] [%] | growth inhibition [4] | outcome [5] | outcome [6] | outcome [7] | outcome [8]
CC(=O)Nc1ccc2[nH]cc(C3CCN(CC4CCC(NC(=O)/C=C/c5ccc(Cl)c(Cl)c5)CC4)CC3)c2n1 (stereo not given) | 79% (active) | 17% | -1 | 101% (active) | inactive | inactive | inactive | inactive
COc1ccc2ncc(F)c(NC(=O)C3CCC(NCc4cc5c(F)cccc5[nH]4)CC3)c2n1 (stereo not given) | 29% | 39% | -1 | 91% (active) | inactive | inactive | inactive | inactive
COc1ccc(-n2cc(C(=O)c3cc(Br)ccc3O)cc(C#N)c2=O)cc1Cl | 23% | 29% | -5 | 99% (active) | inactive | inactive | inactive | inactive
Cc1noc(C)c1-c1cccc(CNCc2ccc(-c3cccc(-c4nc5ccc(C(F)(F)F)cc5[nH]4)c3)cc2)c1 | 97% (active) | 37% | 3 | 101% (active) | inactive | inactive | inactive | inactive
O=C(Nc1cccc(C(F)(F)F)c1)NC1CCN(c2ccnc3cc(Cl)ccc23)C1 (stereo not given) | 89% (active) | 18% | 6 | 101% (active) | inactive | inactive | inactive | inactive
NC(=O)c1ccccc1Nc1nc(Nc2ccc(N3CCOCC3)cc2)ncc1[N+](=O)[O-] | 96% (active) | 53% (active) | 1 | 98% (active) | inactive | inactive | inactive | inactive
Cc1cc(N(C)C)nc(Nc2ccc(NC(=O)c3c(F)cccc3Cl)cc2)n1 | 36% | 15% | 4 | 90% (active) | inactive | inactive | inactive | inactive
CC(C)CCNc1nc(NCc2ccccc2)c2cc(O)ccc2n1 | 92% (active) | 25% | 3 | 103% (active) | inactive | inactive | inactive | inactive
CCOc1cc2ncnc(Nc3ccc(OCc4c(F)cccc4F)c(OC)c3)c2cc1OCC | 60% (active) | 7% | -2 | 96% (active) | inactive | inactive | inactive | inactive
CCOC(=O)c1ccc(NC(=O)Nc2cccc(-c3cccc(-c4nc5ccc(F)cc5[nH]4)c3)c2)cc1 | 100% (active) | 85% (active) | 6 | 101% (active) | inactive | inactive | inactive | inactive
Cc1ccc(O)cc1Nc1ccnc2cc(-c3ccncc3)ccc12 | 84% (active) | 16% | 6 | 100% (active) | inactive | inactive | inactive | inactive
Cc1ccc(C(=O)N2CCN(Cc3nccs3)CC2)cc1 | -2% | -6% | 0 | 86% (active) | inactive | inactive | inactive | inactive
Cn1nc(C(=O)N2CCC(c3[nH]ncc3Cc3ccccc3)CC2)c2ccccc2c1=O | 95% (active) | 5% | -2 | 95% (active) | inactive | inactive | inactive | inactive
Cn1ccnc1-c1nc2ccccn2c1NCC(=O)Nc1ccccc1N1CCCCC1 | 57% (active) | 16% | -7 | 85% (active) | inactive | inactive | inactive | inactive
CC(C)c1ccc(N(CC(=O)N/N=C/c2ccc(C(F)(F)F)cc2)S(=O)(=O)c2ccc(C(F)(F)F)cc2)cc1 | 44% | 2% | 3 | 91% (active) | inactive | inactive | inactive | inactive
COc1cc2nc(N(C)Cc3cc4c(Cl)cccc4s3)nc(N)c2cc1OC | 27% | 32% | 4 | 90% (active) | inactive | inactive | inactive | inactive
CC(CCNc1c2ccccc2nc2ccccc12)N1CCN(C)CC1 (stereo not given) | -2% | 25% | 5 | 101% (active) | inactive | inactive | inactive | inactive
C[C@H](NC(=O)c1c(CN2CCC(NC(=O)CC(C)(C)C)CC2)c(-c2cccs2)nc2ccccc12)C1CCCCC1 | 70% (active) | -3% | -3 | 91% (active) | inactive | inactive | inactive | inactive
CCN(CC)C(=O)C(=O)c1c[nH]c2ccc(Cl)cc12 | 96% (active) | 1% | 0 | 96% (active) | inactive | inactive | inactive | inactive
Cc1cc(NC2CCCC2)nc(Nc2ccccc2F)n1 | 53% (active) | 24% | -2 | 97% (active) | inactive | inactive | inactive | inactive
